Source: PubChem BioAssay AID1159580 (chemical genetic matrix, 2015)
Hit rate of the full screen: of about 5,500 compounds, about 2,000 (36%) were called active. Roughly 18% stayed inconclusive and do not appear here. Cut-off read from the data, not from the text of the source: active = normalized growth mostly below about 0.91 (no sharp cut-off); inconclusive = no clear call, values can overlap the other calls; inactive = mostly above about 0.92. The list shows a part of the results.

Assay: chemical genetic growth profiling, strain panel (AID 1159580);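 note: tested at 20 µM; growth read once vehicle control cultures reached saturation at 30 °C; 1 = growth at the plate median or of vehicle wells; lower values mean less growth of the strain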
Conditions: S. cerevisiae deletion strains, growth OD

Measured: normalized growth

CC(=O)O[C@H]1CC2CCC3C(CC[C@@]4(C)C3C[C@H]([N+]3(C)CCCCC3)[C@@H]4OC(C)=O)[C@@]2(C)C[C@@H]1[N+]1(C)CCCCC1 (stereo not given in full)
inactive: locus YAL021C, strain ccr4, active compounds read low 1.02 | locus YAL026C, strain drs2, active compounds read low 1.02 | locus YAL030W, strain snc1, active compounds read low 1.02 | locus YBL061C, strain skt5, active compounds read low 1.01 | locus YBR009C, strain hhf1, active compounds read low 1.03 | locus YBR023C, strain chs3, active compounds read low 1.03 | locus YBR171W, strain sec66, active compounds read low 1.04 | locus YBR231C, strain swc5, active compounds read low 1.02 | locus YBR279W, strain paf1, active compounds read low 1.01 | locus YCL011C, strain gbp2, active compounds read low 1.02 | locus YCL016C, strain dcc1, active compounds read low 1.02 | locus YCL061C, strain MRC1, active compounds read low 1.02 | locus YCL069W, strain vba3, active compounds read low 1.01 | locus YCR088W, strain abp1, active compounds read low 1.01 | locus YDL005C, strain med2, active compounds read low 1.02 | locus YDL040C, strain nat1, active compounds read low 1.02 | locus YDR001C, strain nth1, active compounds read low 1.01 | locus YDR069C, strain doa4, active compounds read low 1.02 | locus YDR137W, strain rgp1, active compounds read low 1.04 | locus YDR159W, strain sac3, active compounds read low 1.04 | locus YDR195W, strain ref2 0.978 | locus YDR297W, strain sur2, active compounds read low 1.01 | locus YDR334W, strain swr1, active compounds read low 1.01 | locus YDR335W, strain msn5, active compounds read low 1.02 | locus YDR392W, strain spt3, active compounds read low 0.943 | locus YEL003W, strain gim4, active compounds read low 1.02 | locus YEL037C, strain rad23, active compounds read low 1.02 | locus YEL061C, strain CIN8 (second series), active compounds read low 1.02 | locus YER015W, strain faa2, active compounds read low 1.01 | locus YER016W, strain bim1, active compounds read low 1.02 | locus YER111C, strain swi4, active compounds read low 1.01 | locus YER155C, strain BEM2 (second series), active compounds read low 1.03 | locus YFR010W, strain ubp6, active compounds read low 1.01 | locus YGL167C, strain pmr1, active compounds read low 1.02 | locus YGL173C, strain kem1, active compounds read low 1.03 | locus YGL227W, strain vid30, active compounds read low 1.01 | locus YGL240W, strain doc1, active compounds read low 1.02 | locus YGL253W, strain hxk2, active compounds read low 1.02 | locus YHR013C, strain ard1, active compounds read low 1.01 | locus YHR027C, strain rpn1, active compounds read low 1.01 | locus YHR030C, strain SLT2, active compounds read low 1.04 | locus YHR079C, strain IRE1, active compounds read low 1.03 | locus YHR142W, strain chs7, active compounds read low 1.02 | locus YJL092W, strain hpr5, active compounds read low 1.01 | locus YJL095W, strain BCK1 (second series), active compounds read low 1.02 | locus YJL095W, strain BCK1, active compounds read low 1.02 | locus YJL115W, strain asf1, active compounds read low 1.03 | locus YJL129C, strain trk1, active compounds read low 1.02 | locus YJL154C, strain vps35, active compounds read low 1.01 | locus YJL164C, strain tpk1, active compounds read low 1.01 | locus YJL166W, strain qcr8, active compounds read low 1.02 | locus YJL187C, strain SWE1, active compounds read low 1.02 | locus YJR066W, strain TOR1, active compounds read low 0.979 | locus YKL160W, strain elf1, active compounds read low 1.02 | locus YKR026C, strain gcn3, active compounds read low 1 | locus YKR091W, strain srl3, active compounds read low 1.02 | locus YLL001W, strain dnm1, active compounds read low 1.02 | locus YLL026W, active compounds read low 1.03 | locus YLL041C, strain sdh2, active compounds read low 1.02 | locus YLR027C, strain aat2, active compounds read low 1.02 | locus YLR113W, strain HOG1, active compounds read low 0.988 | locus YLR221C, strain rsa3, active compounds read low 1.01 | locus YLR258W, strain gsy2, active compounds read low 1.02 | locus YLR262C, strain YPT6 (second series), active compounds read low 1.04 | locus YLR320W, strain mms22, active compounds read low 1.01 | locus YLR342W, strain FKS1, active compounds read low 1.03 | locus YLR357W, strain rsc2, active compounds read low 0.991 | locus YLR370C, strain arc18, active compounds read low 1.03 | locus YLR384C, strain iki3, active compounds read low 1.01 | locus YML120C, strain ndi1, active compounds read low 1.01 | locus YMR058W, strain fet3, active compounds read low 1.02 | locus YMR125W, strain sto1, active compounds read low 1.02 | locus YMR129W, active compounds read low 1.02 | locus YMR205C, strain PFK2, active compounds read low 1.02 | locus YMR231W, strain pep5, active compounds read low 1.01 | locus YNL071W, strain lat1, active compounds read low 1.01 | locus YNL183C, strain NPR1, active compounds read low 0.974 | locus YNL209W, strain ssb2, active compounds read low 1.01 | locus YNL248C, strain rpa49, active compounds read low 0.988 | locus YNL322C, strain KRE1 (second series), active compounds read low 1.02 | locus YNR049C, strain mso1, active compounds read low 1.01 | locus YOR001W, strain rrp6, active compounds read low 1.03 | locus YOR070C, strain gyp1, active compounds read low 1.02 | locus YOR080W, strain dia2, active compounds read low 1.03 | locus YOR083W, strain WHI5, active compounds read low 1.02 | locus YOR106W, strain vam3, active compounds read low 1.02 | locus YOR231W, strain MKK1, active compounds read low 1.03 | locus YOR265W, strain rbl2, active compounds read low 1.02 | locus YOR270C, strain vph1, active compounds read low 1.05 | locus YOR290C, strain snf2, active compounds read low 1.02 | locus YPL051W, strain arl3, active compounds read low 1.02 | locus YPL078C, strain atp4, active compounds read low 1.01 | locus YPL106C, strain sse1, active compounds read low 1 | locus YPL240C, strain hsp82, active compounds read low 1.02 | locus YPL256C, strain CLN2, active compounds read low 1.04
